Each structure is given as a SMILES string. About 5,100 (1.2%) of roughly 410,000 compounds were called active. Another 8% or so got no clear call; they are omitted. The entries come from a sample that favours actives as a whole. Values without a mark were called inactive. Calls come from the whole dose curve; tested in HEK293T cells.
% is set by controls: 0 for no effect and ±100 for the full control effect; potency is the fitted concentration of half-maximal effect.

The test in a line: High Throughput Screening for Foot and Mouth Disease Virus Antivirals. Note: read-out not given here; nearly all actives have a fitted effect of over 45% in size. As to conditions: FMDV antiviral cell-based qHTS; series mostly up to 57.9 µM; activity change, negative = inhibition: at the top concentration.
Turning to `OC[C@@H]1CN(Cc2cccs2)C[C@H](n2cnc3c(Nc4ccccc4)ncnc32)O1`, the “activity change, negative = inhibition” value was 4.4%. The same measure, in the same setting: as for `COc1ccc(-c2[nH]c3c(c2-c2c(-n4cccc4)n(C)c(=O)n(C)c2=O)c(=O)n(C)c(=O)n3C)cc1`, the figure is -8.33%. As to `Cc1ccc(OCC(=O)Nc2ccc(N3CCN(C(=O)c4ccco4)CC3)cc2)c(C)c1`, the Potency was 15.8 µM (active).

For `COc1ccc(CN(C)CCn2cc(C(=O)N3CCSCC3)nn2)cc1C`, the “activity change, negative = inhibition” value is -5.81%.

As for `Cc1ccc(C)c(N2CCN(C(=O)Cn3ncc4c(=O)oc5ccc(C)cc5c43)CC2)c1`, the “activity change, negative = inhibition” value was 0%. As for `CCNc1ccc(C(=O)OCC(=O)N2c3ccccc3NC(=O)C2(C)C)cc1[N+](=O)[O-]`, the Potency was 20 µM (active). As to `O=c1c(-c2cccs2)nc2cnc(Oc3ccccc3)nc2n1-c1ccccc1`, the “activity change, negative = inhibition” value was 0.49%. In the case of `COc1ccc(NC(C)=O)cc1NC(=O)CN1CCN(C2c3ccccc3-c3ccccc32)CC1`, the Potency is 31.6 µM (active). Turning to `CCOC(=O)c1c(S(=O)(=O)N2CCCC(C(=O)NCc3cccc(C)c3)C2)c(C)n(C)c1C` (stereo not given), the “activity change, negative = inhibition” value is -22.3%. Same read-out and setting: the same measure for `Cc1ccc(OC(=O)c2c(C)nn(-c3ccccc3)c2C)cc1`: 36.2%. Consider `Cc1cnc(C)c(-c2cc(F)c3c(c2)CC(CNC(=O)c2cccc(Cn4cccn4)c2)O3)n1` (stereo not given), for which the “activity change, negative = inhibition” value is -15.7%. As for `CN(C)C1=NC[C@H](Cc2ccccc2)N1CCc1ccc(F)cc1`, the “activity change, negative = inhibition” value is 0%. The same measure, in the same setting: the same measure for `O=C(c1csnn1)N1CCC2(CC1)CN(c1ncccn1)C2`: -1.68%.

As for `Cc1cc(C(=O)COC(=O)c2cccs2)c(C)n1-c1c(C)n(C)n(-c2ccccc2)c1=O`, the “activity change, negative = inhibition” value is 11.2%. As for `CCOC(=O)c1scc(-c2ccccc2)c1S(=O)(=O)Nc1ccccc1F`, the “activity change, negative = inhibition” value is 40%.

Consider `C=CCOc1ccc(/C=C/C(=O)OC(C)C(=O)Nc2ccc(NC(C)=O)cc2)cc1` (stereo not given), for which the “activity change, negative = inhibition” value is -10.8%. As for `COc1ccc(C2Sc3ccccc3NC3=C2C(=O)c2ccccc23)c(OC)c1OC` (stereo not given), the “activity change, negative = inhibition” value was 8.34%. Same read-out and setting: the same measure for `CC(=O)c1ccc(NC(=O)c2nc3nc(C)cc(C(F)F)n3n2)cc1`: 18.7%. Still for that read-out and setting: as for `Cc1ccc(Cl)c(OCC(=O)N(C)CC(=O)Nc2ccc(N3CCOCC3)cc2)c1`, the figure is -9.29%; as for `CCCc1nc2c([nH]1)C(c1cccnc1)C(C#N)=C(N)O2` (stereo not given), -18.1%; as for `OC[C@@H]1CN(C2CCCC2)C[C@H](n2cnc3c(NC4CCC4)ncnc32)O1`, -7.88%. With `CC(=O)OCC(=O)C1CCC2C3CCC4=CC(=O)CC[C@@]4(C)C3CC[C@]12C` (stereo not given in full), the “activity change, negative = inhibition” value is -5.9%. Take `CCN(CC)CCCC(C)n1c2nc(=O)[nH]c(=O)c-2nc2cc(Cl)ccc21` (stereo not given): the Potency is 11.2 µM (active).

On to `CCCC1OC23CCCCC2C(C#N)(C#N)C1(C#N)C(=N)O3` (stereo not given), for which the Potency was 20 µM (active). Regarding `COc1cccc(CNS(=O)(=O)c2csc(C(N)=O)c2)c1`, the “activity change, negative = inhibition” value was 22%. Same read-out and setting: as for `CCCN(C/C=C\I)[C@@H]1CCc2cccc(O)c2C1`, the figure is -10.2%; as for `Cn1nnnc1SCCCNCc1cccc(OCc2ccc(Cl)cc2)c1`, -12.9%; as for `CCc1cnc2c(c1SCC(=O)c1ccccc1)c(=O)n(C)c(=O)n2C`, -24.2%. The same measure, in the same setting: as for `CC1CCN(S(=O)(=O)c2ccc3c(ccn3CC(=O)O)c2)CC1`, the figure is -5.95%; as for `O=C(c1ccccc1Oc1ccccc1)N1CCN(c2ccc(F)cc2)CC1`, -28%. Turning to `CCOc1ccc2nc(N3CCCN(CCCn4cccn4)CC3)nc(C)c2c1`, the “activity change, negative = inhibition” value was -17.5%. Take `COc1ncc2nc(-c3ccc(Cl)cc3)c(=O)n(C)c2n1`: the “activity change, negative = inhibition” value was 9.77%. With `Cc1cccnc1C(NC(=O)C1CCN(Cc2ccc(Cl)c(Cl)c2)CC1)c1ccc(Cl)cc1` (stereo not given), the Potency result is “inactive”.

On to `O=C(Nc1c(-c2ccc(F)cc2)nc2ccccn12)c1cccc(F)c1`, for which the “activity change, negative = inhibition” value is -6.72%. Take `CCN(C(=O)CSc1nnnn1-c1ccccc1OC)C1CCS(=O)(=O)C1` (stereo not given): the “activity change, negative = inhibition” value was 17.3%. Still for that read-out and setting: the same measure for `Cc1cccc(CNC(=O)c2cnn(-c3nccc(-c4ccccc4F)n3)c2C2CC2)n1`: -10.1%. As to `CCSc1ncc(Cl)c(C(=O)Nc2c(C(=O)c3ccccc3)oc3ccccc23)n1`, the “activity change, negative = inhibition” value is -1.81%.

In the case of `COc1cccc(Cn2c(=O)c(-c3cc(F)cc(F)c3)nc3cnc(OC)nc32)c1`, the “activity change, negative = inhibition” value was -4.74%. `O=C(CN1Cc2ccccc2OC(c2ccccc2)C1)N1CCCCC1c1cccnc1` (stereo not given): the “activity change, negative = inhibition” value was 1.09%. On the same count and under the same terms, as for `Cc1ccc(OCCC(=O)OCC(=O)N2c3ccccc3NC(=O)C2(C)C)cc1`, the figure is -21.8%; as for `COCCN1CCN(C(=O)c2sc3ncnc(NCC4CCCO4)c3c2C)CC1` (stereo not given), 2.02%. Regarding `COC(=O)CC1C(C)(C)C(OC(C)=O)C2CC3=C4CC(=O)OC(c5ccoc5)[C@]4(C)CCC3[C@@]1(C)C2=O` (stereo not given in full), the “activity change, negative = inhibition” value is -6.11%.

Consider `Cc1cc(C)nc(S/C=C/C(=O)c2ccccc2)n1`, for which the Potency is 12.6 µM (active).

Turning to `COc1ccc(CS(=O)/C(Cl)=C(/Cl)C(=O)Nc2ccc(OC)nc2)cc1` (stereo not given), the Potency is 5.62 µM (active). With `Cc1ccc(OCCSc2nc(C)c(Cc3ccccc3)c(=O)[nH]2)cc1`, the “activity change, negative = inhibition” value is -10.9%. Consider `CCCCCCCCCCCC(=O)O[C@H](CC(=O)O)C[N+](C)(C)C`, for which the “activity change, negative = inhibition” value is -1.5%.

`Cc1ccc(CNC(=O)Cn2c(=O)ccc3cc(S(=O)(=O)N4CCCC4)ccc32)cc1`: the “activity change, negative = inhibition” value is -21.1%. Consider `Cc1ccc(CC2(O)CCN(CCOc3ccc(O)cc3)CC2)cc1`, for which the “activity change, negative = inhibition” value was -14.5%. Still for that read-out and setting: as for `O=C(c1csnn1)N1CCC2(CCN(Cc3nccs3)CC2)CC1`, the figure is -6.87%. Still for that read-out and setting: as for `CC(OC(=O)CN1C(=O)C2CCCCC2C1=O)C(=O)Nc1ncc(Cl)cc1Cl` (stereo not given), the figure is -9.05%.

On to `CCCCN1CC(c2nc3ccccc3n2CCCCOc2ccc(C)cc2C)CC1=O` (stereo not given), for which the Potency was 39.8 µM (active). Regarding `CCN1CCN(c2ncc3c(n2)CC(c2ccccc2O)CC3=O)CC1` (stereo not given), the “activity change, negative = inhibition” value is -14.9%. Consider `CN[C@@H]1[C@H](O[C@H]2[C@H](O[C@H]3[C@H](O)[C@@H](O)[C@H](N=C(N)N)[C@@H](O)[C@@H]3N=C(N)N)O[C@@H](C)[C@]2(O)CO)O[C@@H](CO)[C@H](O)[C@H]1O`, for which the “activity change, negative = inhibition” value was 3.92%. Consider `CCNS(=O)(=O)c1ccc(CCC(=O)N2CCN(c3ccc(OC)cc3)CC2)cc1`, for which the “activity change, negative = inhibition” value was -11.2%.

For the compound `COc1ccccc1N1CCN(C2C(=O)c3ccccc3N2C(C)=O)CC1` (stereo not given), the “activity change, negative = inhibition” value was -8.94%. Still for that read-out and setting: the same measure for `Cc1nc2cnc(Nc3ccccc3)nc2n(C[C@H]2CCCO2)c1=O`: -12.6%.

As to `c1ccc(Nc2nc(N3CCOCC3)c3ccccc3n2)cc1`, the Potency is 11.2 µM (active). Consider `COc1ccc(-c2nc3cnc(N(C)C)nc3n(Cc3cccs3)c2=O)cc1`, for which the “activity change, negative = inhibition” value was -1.02%. The same measure, in the same setting: the same measure for `O=C(Nc1ccccc1)N[C@H]1C[C@H](C(=O)O)Nc2cc(Cl)cc(Cl)c21`: -14.8%; for `COCCNc1ccnc(-c2cccc(NS(C)(=O)=O)c2)n1`: 8.19%. As for `CCCCN1C(=O)c2ccc(C(=O)Nc3ccc(S(=O)(=O)N(C)C)cc3)cc2C1=O`, the Potency was 20 µM (active). On to `COc1ccc(CNC(=O)c2ccc(NC(=O)N3CC4CCCN4c4ccccc43)cc2)cc1` (stereo not given), for which the “activity change, negative = inhibition” value is -8.63%. On the same count and under the same terms, the same measure for `OCC1CCCN(c2nc3cc4c(cc3cc2CNCc2cccs2)OCO4)C1` (stereo not given): 8.34%. Same read-out and setting: the same measure for `O=C(c1cnccn1)N1CCC[C@@]2(CCN(Cc3ccncc3)C2)C1`: 4.24%. As for `Cc1cccc2nc(-c3ccc(Cl)s3)c(Nc3ccc4c(c3)OCCO4)n12`, the “activity change, negative = inhibition” value is 42.3%. Take `CN1CCN(c2ncncc2-c2ccc(C(=O)N(C)C)cc2)CC1`: the “activity change, negative = inhibition” value is 2.84%. On the same count and under the same terms, the same measure for `CC(C)CCNC(=O)c1ccc2c(Cl)c3c(nc2c1)CCC3`: -24.9%. With `CCOC(=O)C(=Cc1ccccc1)C(=O)c1ccccc1`, the Potency was 8.91 µM (active).

On to `CCNCCCNCCCNCCCNCC`, for which the “activity change, negative = inhibition” value was -1.93%. Still for that read-out and setting: the same measure for `Cn1cnc([N+](=O)[O-])c1Nc1ccccc1O`: -7.23%; for `CCOC(=O)c1cc(OC(=O)c2ccccc2Cl)n(-c2ccccc2)n1`: -8.7%; for `Fc1ccc(-c2csc(-c3ccc(C4SCCS4)cc3)n2)cc1F`: 75.2%. Consider `CCCCOC(=O)CNc1nnc(SCC(=O)OCC)[nH]c1=O`, for which the Potency is 39.8 µM (active). Regarding `CCc1ccc(-c2nn(-c3ccccc3)cc2CSC(=N)N)cc1`, the Potency is 39.8 µM (active). `O=C(c1csnn1)N1CCC[C@@]2(CCN(c3cccc(-c4ccccc4)c3)C2)C1`: the “activity change, negative = inhibition” value is -16.6%. In the case of `Cc1ccccc1CNC(=O)c1cccc(NC(=O)c2nsc3ccccc23)c1`, the “activity change, negative = inhibition” value is 11.9%. The same measure, in the same setting: the same measure for `COc1ccc(NC(C)=O)cc1NC(=O)CN1CCN(c2ccc(F)cc2)CC1`: -19%; for `CCOc1ccc(N(CC)C(=O)c2noc3c2COc2ccc(C)cc2-3)cc1`: -9.48%. `COc1ccc(Nc2ncnc3ccc(Br)cc23)c(OC)c1`: the Potency is 3.98 µM (active). With `O=C(Nc1ccc2c(c1)nc1n2CCCCC1)c1cc(S(=O)(=O)N2CCOCC2)ccc1Cl`, the Potency is 25.1 µM (active). As for `CCOc1ccc(CNC(=O)c2ccc3nc(CC)c(CC)nc3c2)cc1OC`, the “activity change, negative = inhibition” value is -24.4%. The same measure, in the same setting: the same measure for `N#C/C(=C\c1ccccc1F)c1nc2ccccc2c(=O)[nH]1`: -17.8%; for `COc1cccc(C(=O)Nc2c3c(nn2-c2cccc(C)c2C)CS(=O)(=O)C3)c1OC`: -29.6%. In the case of `COc1ccc(OCCCn2c(C)nc3cc(C)c(C)cc32)cc1`, the “activity change, negative = inhibition” value was -14.5%. The same measure, in the same setting: the same measure for `CCN(CC)CCOC(=O)c1cc2cc(COC)ccc2o1`: -7.56%. The same measure, in the same setting: the same measure for `COc1ccccc1CNc1ncncc1-c1cccc(NS(C)(=O)=O)c1`: -15.9%. Regarding `Cc1nn(Cc2ccc(F)cc2)c(C)c1NC(=O)c1noc2c1CCc1ccccc1-2`, the Potency is 31.6 µM (active). Consider `Cn1cnc([N+](=O)[O-])c1Sc1ccccc1`, for which the Potency was 28.2 µM (active). Take `Cc1nc2ccc(NC(=O)c3cccc(S(=O)(=O)N4CCOCC4)c3)cc2s1`: the Potency is 31.6 µM (active). On the same count and under the same terms, as for `CCc1ccc(C(=O)NNC(=O)C2CCN(c3ncnc4sc(C)c(C)c34)CC2)cc1`, the figure is 31.6 µM (active).

On to `CC(=O)c1ccc(NC(=O)c2ccc3c(Cl)c4c(nc3c2)CCCC4)cc1`, for which the Potency is 22.4 µM (active). Consider `COc1cccc(Cn2c(=O)c(-c3ccccc3)nc3cnc(OC)nc32)c1`, for which the “activity change, negative = inhibition” value was -2.17%.

As for `COC(=O)c1ccccc1NC(=O)c1ccc2c(=O)n3c(nc2c1)CCCCC3`, the “activity change, negative = inhibition” value was -21.2%. Take `COc1cccc(CNC(=O)c2ccc3c(Cl)c4c(nc3c2)CCCC4)c1`: the “activity change, negative = inhibition” value is 12.9%. `CC(=O)Nc1ccc(NC(=O)CC2CCCC2)cc1`: the “activity change, negative = inhibition” value was 55.7%.

Values taken from PubChem BioAssay AID1159524 (National Center for Advancing Translational Sciences (NCATS), 2015).
